Source: PubChem BioAssay AID686978 (National Center for Advancing Translational Sciences (NCATS), 2013)
Among all 420,000 compounds or so, about 64,000 (15%) were called active. Roughly 27% stayed inconclusive and do not appear here. The call rests on the fitted dose curve; in most records, active means well fitted inhibition curve with a large enough effect; inconclusive means small, poorly fitted or top-dose-only effect; inactive means flat fitted curve, though single readings scatter. Only a sample is shown. Where a call stands in place of a potency, no number is given.

assay: qHTS for Inhibitors of human tyrosyl-DNA phosphodiesterase 1 (TDP1): qHTS in cells in absence of CPT; settings: DT40 Tdp1-/- hTDP1 cells, no CPT, ATP luminescence, 48 h; activity change, negative = growth inhibition: at 46.2 µM (top of the series); further: nearly all actives have a fitted effect of over 55% in size
How it was run: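 Luminescent ATP content (CellTiter-Glo) served as the growth readout. Knockout chicken DT40 cells expressing human TDP1 were exposed to compounds without camptothecin for a minimum 48 hr at 37 °C.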
Potency means the concentration at half of the fitted maximal effect.

SMILES | Potency
Cc1cc(F)ccc1NS(=O)(=O)c1ccc(-n2cccn2)cc1 | 16.4 µM (active)
Cc1cc(C)c2c(=O)n3c(nc2c1)C(CC(C)C)NC(=O)c1cc2ccccc2cc1-3 (stereo not given) | 4.61 µM (active)
O=C(CN(CC1CCCO1)C(=O)CNS(=O)(=O)c1ccc(F)cc1)NCc1ccco1 (stereo not given) | inactive
C(=N/N1CCN(c2ccccc2)CC1)/c1cccs1 | inactive
CC(=O)c1cccc(-c2cnc3c(NC=O)cc(-c4ccc(N5CCN(C)CC5)cc4)cn23)c1 | 16.4 µM (active)
COc1ccc(C2CC(c3ccc([N+](=O)[O-])cc3)=NN2C(C)=O)cc1 (stereo not given) | 14.6 µM (active)
CCOc1ccc(C(CC(=O)O)NC(=O)COc2ccccc2)cc1 (stereo not given) | inactive
O=c1cc(N2CCN(Cc3ccccc3)CC2)c(-c2ccccc2)n[nH]1 | inactive
O=C1C(=O)N(c2ccccc2)C(c2ccccc2)C1c1ccccc1 (stereo not given) | inactive
CC(C)N(C)C(=O)CCc1nnc(CCc2c[nH]c3ccccc23)o1 | inactive
CC1(C)Cc2ccccc2-c2[nH]c(=S)[nH]c(=O)c21 | inactive
Cc1oc2c(c1C(=O)N1CCOCC1)C(=O)c1ccccc1C2=O | 2.59 µM (active)
CC(NC(=O)c1ccccc1SCC(=O)N1CCCC1)c1ccccc1 (stereo not given) | inactive
O=C(Oc1ccc(C(=S)N2CCOCC2)cc1)c1ccc(F)cc1 | inactive
CCCCCCc1cc2cc(-c3nnc(-c4ccccc4)o3)c(=O)oc2cc1O | 20.6 µM (active)
Cn1c(CC(=O)Nc2ccccc2)nnc1SCC(=O)c1ccccc1 | inactive
N#C/C(=C/c1ccc(-c2ccccc2[N+](=O)[O-])o1)C(=O)NCCN1CCCCC1 | inactive
CCNC(=S)NNC(=O)c1ccc2ncccc2c1 | inactive
Cc1ccc(NC(=O)CN2CCc3ccccc3C2)cc1C | inactive
Cc1ccccc1CC1(CO)CCCN(C(=O)c2cc(-c3ccccc3)no2)C1 (stereo not given) | 29.1 µM (active)
CCCC/S(C)=N/S(=O)(=O)c1ccc(C)cc1 (stereo not given) | inactive
COC(=O)Cn1c(=NC(=O)CSCC(=O)Nc2cc(C)on2)sc2ccccc21 | inactive
O=C(COC(=O)Cn1cnc2ccccc21)Nc1cccc2c1C(=O)c1ccccc1C2=O | 9.2 µM (active)
c1csc(-c2nnc(COc3ccc4c(c3)OCO4)o2)c1 | inactive
COc1cc(C(C(=O)NC2CCCC2)N(C(=O)c2ccco2)c2ccccc2C(C)=O)cc(OC)c1OC (stereo not given) | inactive
CCCCN(C(=O)CCNC(=O)NC12CC3CC(CC(C3)C1)C2)c1c(N)n(CCCC)c(=O)[nH]c1=O | inactive
CCCOc1ccc(Cc2c(O)nc(SC)[nH]c2=O)cc1C | inactive

SMILES | Potency
O=C(NNC(=S)Nc1ccc(F)cc1)[C@H]1C[C@@H]1c1ccccc1 | inactive
NS(=O)(=O)c1cc2c(cc1Cl)NC(C(Cl)Cl)NS2(=O)=O (stereo not given) | inactive
COc1ccc(S(=O)(=O)NC(C)C(=O)Nc2cccc([N+](=O)[O-])c2)cc1 (stereo not given) | inactive
CCOC(=O)c1cccc(NC(=O)CCc2nnc3ccc(N4CCOCC4)nn23)c1 | inactive
COc1cccc2c(O)cc(=O)n(C)c12 | inactive
COc1ccc(C(=O)NNS(=O)(=O)c2ccc(C)cc2)cc1 | inactive
Cc1cc(NC(=O)CN2C(=O)NC(CC(C)C)C2=O)no1 (stereo not given) | inactive
COc1ccc(CN2CCN(Cc3ccc(OC)c(OC)c3OC)CC2)cc1 | inactive
O=C(O)CSCC(=O)Nc1ccc(C(F)(F)F)cc1 | inactive
Cc1ccc(C)c(S(=O)(=O)n2nc(C)c(S(=O)(=O)N3CCC(C)CC3)c2C)c1 | inactive
CCOC(=O)CC(NC(=O)C1c2ccccc2Oc2ccccc21)c1ccc(C)cc1 (stereo not given) | inactive
COc1ccc(CNC(=O)Cn2nnc(-c3ccccc3F)n2)cc1 | inactive
CC(C)NC(=O)COCc1cc(-c2ccc3c(c2)OCO3)on1 | inactive
Cc1ccc(C(=O)N/C(=C/c2cccnc2)C(=O)O)cc1 | inactive
O=C(Nc1ccc(-c2cscn2)cc1)C1CCCN(Cc2ccc(CO)o2)C1 (stereo not given) | inactive
COC(=O)Cc1csc(/N=C/c2c(O)n(-c3cccc(C(F)(F)F)c3)c(=O)c3ccccc23)n1 | 16.4 µM (active)
COc1cc2ccccc2cc1C(=O)Nc1cccc(-c2nc3ccccc3o2)c1 | 20.6 µM (active)
N[C@H](C(=O)O)c1ccc(C(=O)O)c(O)c1 | inactive
CC(C(=O)Nc1ccccc1-c1ccccc1)N1CCOCC1 (stereo not given) | inactive
O=C(CNC(=O)c1ccccc1Br)NCCSc1ccc(Br)cc1 | 18.4 µM (active)
Cc1ccc(SC(CC(=O)c2ccc(C(C)(C)C)cc2)C(=O)O)cc1 (stereo not given) | 2.91 µM (active)
COc1cc2c(cc1OC)[C@@H](Cc1cc(OC)c(OC)c(OC)c1)[N+](C)(CCCOC(=O)CC/C=C/CCC(=O)OCCC[N+]1(C)CCc3cc(OC)c(OC)cc3[C@H]1Cc1cc(OC)c(OC)c(OC)c1)CC2 (stereo not given in full) | inactive
CCn1c(SCc2ccc(C)cc2)nnc1-c1nn(-c2ccccc2)ccc1=O | inactive
Cc1ccc(S(=O)(=O)N[C@H]2CCC[C@@H]2O)cc1 | inactive
NS(=O)(=O)c1ccc(NC2=CC(c3ccc(F)cc3)N(c3ccc(S(N)(=O)=O)cc3)C2=O)cc1 (stereo not given) | inactive
Cc1nc(CNS(=O)(=O)c2cc([N+](=O)[O-])ccc2C)cs1 | inactive
COc1cccc(N2CC(NC(=O)/C=C\c3ccccc3)CC2=O)c1 (stereo not given) | inactive

SMILES | Potency
C/C(N)=C(/C#N)C(=O)COC(=O)C1CCN(C(=O)c2ccc(Cl)cc2)CC1 | inactive
Cc1nc2cc(S(=O)(=O)C(F)(F)F)ccc2s1 | inactive
Cc1cc(C(=O)Nc2cccc(C(F)(F)F)c2)c2c(C)nn(-c3cccc(F)c3)c2n1 | 23.1 µM (active)
Cc1csc(=Nc2ccccc2)n1CCO | inactive
CC(C)C[C@H](NC(=O)[C@@H]1O[C@H]1C(=O)O)C(=O)NCCCCN=C(N)N | inactive
CC(C)(C)n1nnc(CCc2nnn(C(C)(C)C)n2)n1 | inactive
COc1ccc(C)cc1Nc1nc(-c2c(C)[nH]c3ccccc23)cs1 | inactive
Cc1cccc(-c2nnc(SCC(=O)O)n2Cc2ccccc2)c1 | inactive
Cc1ccc(N=C2NC(=O)c3cccc([N+](=O)[O-])c32)cc1 | inactive
CC(C)(C)C(=O)NCCCNc1ccc([N+](=O)[O-])cc1 | inactive
COc1ccc(OCC(=O)N2CCN(C(=O)COc3ccccc3)CC2)cc1 | inactive
COc1ccc(NC(=S)NC2CCS(=O)(=O)C2)cc1 (stereo not given) | inactive
Cc1ccc(C)c(N2CCN(C(=O)CN3C(=O)COc4ccc(S(=O)(=O)N5CCCCCC5)cc43)CC2)c1 | 16.4 µM (active)
CCOc1ccc(CNC(=O)c2ccc3c(c2)nnn3C2CCCC2)cc1 | inactive
CC(NC(=O)c1cc(Sc2ccc(F)cc2F)nc2ccccc12)c1ccccc1 (stereo not given) | 23.1 µM (active)
COc1ccc(C(=O)NC2CC2)cc1OC1CCN(Cc2cnn(C)c2)CC1 | inactive
CCc1ccc(Nc2n[n+](-c3ccccc3)c(-c3cccc(Cl)c3Cl)s2)cc1 | 16.4 µM (active)
CCOC(=O)C1CCCN(C(=O)C2CCN(c3nnc(-n4cccc4)s3)CC2)C1 (stereo not given) | inactive
C(=N\n1cnnc1)/c1cccnc1 | inactive
COc1ccc(CNC(=O)c2c(C)cc(=O)oc2C)cc1OC | inactive
CC(=O)c1c(C)[nH]c(C(=O)OCC(=O)Nc2c(C)cccc2C)c1C | 13 µM (active)
COc1ccc2[nH]cc(CCN3C(=O)c4ccc(C(=O)O)cc4C3=O)c2c1 | inactive
COc1ccc(OC)c(S(=O)(=O)Nc2c(C)nn(C)c2C)c1 | inactive
Cn1cc(CN2CCCCC2c2ccccn2)c(-c2ccc3c(c2)OCCO3)n1 (stereo not given) | inactive
CCCOC(=O)C1=C(C)NC2=C(C(=O)C(C(=O)OC)C(C)C2)C1c1ccc(N(C)C)cc1 (stereo not given) | inactive
O=C(O)c1ccc(NC(=O)C2CCCCC2)cc1 | inactive
CCC1CCCCN1C(=O)Cn1c(=O)n(CCCCCC(=O)NCc2ccccc2)c(=O)c2sccc21 (stereo not given) | 13 µM (active)

SMILES | Potency
O=C(CCC(=O)N1CCCC1)Nc1ccc([N+](=O)[O-])cc1 | inactive
O=C(Nc1nnc(-c2ccccc2F)s1)c1ccccc1F | inactive
CCCCN1CC(c2nc3ccccc3n2CCCCOc2ccc(C)cc2C)CC1=O (stereo not given) | 5.8 µM (active)
OC(CBr)CN1CCCCC1 (stereo not given) | inactive
CCOc1ccc(Nc2oc(/C=C/c3ccc(F)cc3)nc2C#N)cc1 | inactive
Cc1c(CCO)c(=O)n(-c2ccccc2)n1S(=O)(=O)c1ccc(F)cc1 | inactive
O=C(NC1CCCCC1)C(c1cc2ccccc2o1)n1c(=O)c(-c2ccco2)nc2ccccc21 (stereo not given) | 16.4 µM (active)
CC(Oc1ccccc1[N+](=O)[O-])C(=O)N/N=C/c1ccoc1 (stereo not given) | inactive
COc1ccccc1NC(=O)CSc1nnc(Cn2nnc(-c3ccccc3)n2)n1-c1ccccc1 | 20.6 µM (active)
NS(=O)(=O)c1ccc(NC(=O)COC(=O)c2ccc(Cl)nc2)cc1 | inactive
CCCn1nc(C(=O)OCc2nc(N)nc(Nc3ccccc3C)n2)c2ccccc2c1=O | inactive
O=C(Oc1cc(OC(=O)c2ccccc2)c2c(c1)OC(c1ccc(OC(=O)c3ccccc3)c(OC(=O)c3ccccc3)c1)[C@@H](OC(=O)c1ccccc1)C2)c1ccccc1 (stereo not given in full) | inactive
COc1ccccc1-c1cc(C(F)(F)F)nc(S(=O)(=O)CCCC(=O)Nc2cc(C)ccc2O)n1 | inactive
Cc1cccc([C@@H]2[C@@H]3C(=O)N(C)C(=O)[C@@H]3[C@@H]3C(=O)Nc4ccccc4C(=O)N23)c1 | inactive
COc1ccc(-c2nnc(SCC(=O)NC3CCCCC3)o2)cc1OC | inactive
Cc1cc2cc(CN(Cc3cccs3)Cc3nnnn3CC3CCCO3)c(=O)[nH]c2cc1C (stereo not given) | 20.6 µM (active)
C/C(=C/c1ccccc1)C(=O)N1CCN(c2ccccc2)CC1 | inactive
CCC(C(=O)OCCN(CC)CC)c1ccccc1 (stereo not given) | inactive
COc1ccc(CCNC(=O)CCc2ccccc2O)cc1OC | inactive
Cc1c(Cl)c([N+](=O)[O-])nn1CC(=O)NCCCN1CCOCC1 | inactive
C/C(=N/NC(=O)C1COc2ccccc2O1)c1ccco1 (stereo not given) | inactive
CC(C)(C)n1c(=O)[nH]c2c(c1=O)CCC2 | inactive
Nc1nc(Sc2ncccc2[N+](=O)[O-])n[nH]1 | inactive
O=C(Nc1ccccc1)N[C@H]1C[C@H](C(=O)O)Nc2cc(Cl)cc(Cl)c21 | inactive
